Results as given in PubChem BioAssay AID743398 (Broad Institute, 2014).
Screen size: about 300,000 compounds; about 3,600 (1.2%) were called active. Cut-off read from the data, not from the text of the source: active = activation above about 30% (passing the limit was not always enough); inconclusive = no clear call, values can overlap the other calls. Shown is part of a subset that was picked to be rich in actives.

Assay: Wnt/beta-catenin pathway activators, primary screen, cell-based, plate reader, single point (AID 743398);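 note: 0% = neutral control wells and 100% = positive control wells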
Settings: Wnt/beta-catenin reporter cell assay, activator, at 9.35 µM, hits give high values

| Structure (SMILES) | activation |
| --- | --- |
| Cc1ccc2c(c1)N(CC(=O)NCC1CCCO1)C(=O)CO2 (configuration not stated) | 6.02% (inactive) |
| Cc1c(NC(=O)Nc2ccccc2)cccc1[N+](=O)[O-] | 1.75% (inactive) |
| O=c1oc2ccccc2cc1-c1csc(Nc2ccc(O)cc2)n1 | 48% (active) |
| COc1ccccc1OCC(=O)O/N=C(\N)c1ccccn1 | 55.9% (active) |
| CS(=O)(=O)/C(C#N)=C/c1cccn1S(=O)(=O)c1ccc([N+](=O)[O-])cc1 | -1.05% (inactive) |
| Cc1ccc(-c2cn(S(=O)(=O)c3cccc([N+](=O)[O-])c3)nc2N)cc1 | -0.55% (inactive) |
| O=C(NCCC1=CCCCC1)c1ccc(Cl)c([N+](=O)[O-])c1 | 12.3% (inactive) |
| CO[C@@H]1CN(C)C(=O)c2cc(NC(=O)Nc3cc(F)ccc3F)ccc2OC[C@H](C)N(C(=O)c2ccccn2)C[C@@H]1C | -7.29% (inactive) |
| CC(C)(C)n1cnnc1Sc1ccc([N+](=O)[O-])cn1 | 37.4% (active) |
| O=C(NN=Cc1ccc(N2CCOCC2)cc1)c1cc2ccccc2cc1O | -3.76% (inactive) |
| Cn1cccc1C(=O)NNC(=O)COc1ccc(Br)cc1 | 3.43% (inactive) |
| CCCCCCCCN1C(=O)[C@@H](CC(=O)NCc2ccccc2)C[C@@]2(C(=O)OC)C1=C[C@H](C(C)(C)C)O[C@@H]2C | -15% (inactive) |
| Nc1ccc(N=Nc2ccccc2Cl)c(N)n1 | 37.3% (active) |
| COc1ccc(Nc2nnc(C)c3ccccc23)cc1 | 1.79% (inactive) |
| CCCCCc1c(Cc2ccccc2)ncn1CCc1ccccc1OC | -9.51% (inactive) |
| O=C(c1cc(COc2ccc(F)cc2F)on1)N1CCOCC1 | 12.4% (inactive) |
| O=CNc1cc(-c2ccc(C(=O)N3CCOCC3)cc2)cn2c(-c3ccc(F)cc3)cnc12 | -3.58% (inactive) |
| CCN(CC)CCCNC(=O)COc1ccc2oc3c(c2c1)CCCC3 | -0.131% (inactive) |
| Cc1ccc(S(=O)(=O)N(CCc2ccccc2)c2ccc3c(c2)C2CC3CCN2C(=O)OCc2ccccc2)cc1 (configuration not stated) | -4.45% (inactive) |
| CCOC(=O)[C@]12CCC=C1N(Cc1cccc3ccccc13)C(=O)[C@H](CC(=O)NCc1cccc(C(F)(F)F)c1)C2 | -1.93% (inactive) |
| COc1ccc2nc(-c3ccccn3)ccc2c1 | 1.79% (inactive) |
| O=C(/C(=C/c1cccc(Cl)c1)c1nc2ccccc2[nH]1)c1ccccc1 | 27.7% (inactive) |
| Cc1cccc(C(=O)C(O)(c2ccccc2)C2CCCCC2=O)c1 (configuration not stated) | -5.91% (inactive) |

| Structure (SMILES) | activation |
| --- | --- |
| Cc1nn(CC(=O)Nc2ccc(F)cc2)c(=O)c2ccccc12 | -0.309% (inactive) |
| COc1ccc2nc(N3CCN(C(=O)c4ccc([N+](=O)[O-])o4)CC3)sc2c1 | 2.35% (inactive) |
| COc1cccc(-c2cc(CNC(=O)[C@@H](Cc3ccccc3)NC(=O)[C@H]3O[C@@H](n4cnc(C(N)=O)n4)[C@H](O)[C@@H]3O)no2)c1 | -3.63% (inactive) |
| O=C(NC(=O)c1ccccc1)Nc1ccccc1O | 40.2% (active) |
| O=C(Nc1ccccc1N1CCOCC1)c1csc2c1CCCC2 | 3.53% (inactive) |
| CC1(C)OC(=O)C2=C(C[C@@H](C3CCCC3)O[C@@H]2c2ccc(Cl)cc2)O1 | -1.11% (inactive) |
| Cc1cc(C)n2c(NCc3ccccc3)c(CC(C)C)nc2n1 | -0.325% (inactive) |
| COc1ccc(C2=Nc3ccccc3NC(=O)C2N(C(=O)c2cc3ccccc3[nH]2)c2ccccc2)cc1 (configuration not stated) | 23.9% (inactive) |
| COc1cc2ccccc2cc1C(=O)Nc1ccccc1C | 38.1% (active) |
| CCCCNc1cccc2c1S(=O)(=O)N[C@@H](C)CO2 | -1.25% (inactive) |
| COC(=O)[C@]12CCCCC=C1N(Cc1ccccc1)C(=O)[C@H](CC(=O)NCc1ccc(C)o1)C2 | -1.58% (inactive) |
| Cc1cc(=O)oc2c3c(cc(OCC(=O)NCC(O)c4ccccc4)c12)OC(C)(C)CC3 (configuration not stated) | -1.47% (inactive) |
| Cc1cc(C)cc(NC(=O)CSc2ccccc2)c1 | -7.62% (inactive) |
| Cc1ccc(C(=O)NNC(=O)c2ccc3c(c2)OCCO3)cc1 | 43.9% (active) |
| CCc1nc2ccc(C(=O)Nc3ccc(OC)c(OC)c3)cn2c1N(C)C(=O)c1cccc(OC)c1 | -0.76% (inactive) |
| CN(C(=O)COC(=O)c1cc(=O)[nH]c2ccccc12)C1CCCCC1 | 60.6% (active) |
| Cc1cc(CO)nn1-c1ccc([N+](=O)[O-])cc1 | 3.25% (inactive) |
| Cc1cccnc1CC(C)NC(=O)c1cc(COc2cncc(Cl)c2)on1 (configuration not stated) | 7.75% (inactive) |
| c1ccc(C2=Nc3cccc4cccc(c34)N2)cc1 | -4.88% (inactive) |
| Cn1c(=NC(=O)c2ccco2)sc2cccc(F)c21 | 61.6% (active) |
| COc1cc(C(O)c2nc3ccccc3n2C)cc(OC)c1OC (configuration not stated) | -0.72% (inactive) |
| COc1cccc(C(O)c2nc3ccccc3n2C)c1 (configuration not stated) | 47.8% (active) |
| CCCCCCCCN1C(=O)[C@@H](CC(=O)NCc2ccc(C)o2)C[C@@]2(C(=O)OC)C1=C[C@H](C(C)(C)C)O[C@@H]2C | -3.74% (inactive) |

| Structure (SMILES) | activation |
| --- | --- |
| CC(C)c1ccc(S(=O)(=O)N2CCN(C(=O)c3ccc(N4CCCC4)c([N+](=O)[O-])c3)CC2)cc1 | -1.38% (inactive) |
| COc1cc(NC(=O)C2=C(C)OCCS2)c(Cl)cc1C(=O)NCCCN1CCCC(C)C1 (configuration not stated) | 2.04% (inactive) |
| CN(Cc1ccccc1)C(=O)CCC1CCN(C(=O)c2ccco2)CC1 | -3.66% (inactive) |
| COc1ccc(NC(=O)C(c2ccncc2)n2c(=O)c(-c3cc4ccccc4[nH]3)nc3ccccc32)cc1 (configuration not stated) | 16.9% (inactive) |
| CC(C)(C)Cc1c(C2CCCCC2)nc2ccc(Br)cn12 | -1.26% (inactive) |
| Clc1cccc2c1C1CC2CCN1Cc1ccccc1 (configuration not stated) | -2.22% (inactive) |
| CCCn1c(CCNc2nc(-c3ccc(OC)cc3)cs2)nc2ccccc21 | 1.69% (inactive) |
| COc1cc(/C=N/N2CCN(c3ccccc3)CC2)ccc1OC(C)=O | 3.52% (inactive) |
| OC(c1ccccc1)(c1ccccc1)C1CCN(CCCOc2ccccc2)CC1 | -5.07% (inactive) |
| O=C(NC(=O)N1CCSCC1)c1c(Cl)cccc1Cl | 31.3% (active) |
| CN1C/C(=C/c2cccs2)C(=O)/C(=C\c2cccs2)C1 | 5.88% (inactive) |
| CC1(C(=O)NCc2ccc3c(c2)OCO3)CCN1C(=O)Cc1cccc2ccccc12 (configuration not stated) | 12.9% (inactive) |
| O=C(Nc1ccc2c(c1)OCCO2)C1CCCC1 | -15.2% (inactive) |
| Brc1ccc2nc(N3CCCC3)sc2c1 | 43.7% (active) |
| CCOC(=O)Cn1c2c(n(-c3ccc(F)cc3)c1=O)C=C(c1ccccc1)[C@@H](C)C(C(=O)N(C)C1CCCCC1)=C2 | -5.16% (inactive) |
| Clc1ccc(Nc2nc(-c3cccs3)cs2)nc1 | 25.2% (inactive) |
| CCOC(=O)N1CCC(Nc2c(NCCCN3CCN(CC)CC3)c(=O)c2=O)CC1 | 1.91% (inactive) |
| O=C(c1ccccc1)N1N=C(c2ccccc2O)CC1c1ccc(Br)cc1 (configuration not stated) | -1.76% (inactive) |
| CCCn1c(N)c(C(=O)CSc2nnc(Cc3cccs3)n2C2CC2)c(=O)[nH]c1=O | 0.611% (inactive) |
| Cc1ccc(-c2cnc(C(O)c3cc(Cl)cc(Cl)c3)[nH]2)cc1 (configuration not stated) | -5.54% (inactive) |
| CSCCNC(=O)c1ccc2nc(Cc3ccccc3F)oc2c1 | 42.9% (active) |
| CCCCCCNC(=O)O[C@H]1CN(C(=O)OC(C)C)N(C(=O)OC(C)C)[C@@H]2CN(S(=O)(=O)c3ccc(C)cc3)C[C@]12O | -6.88% (inactive) |
| COC(=O)[C@@]12C[C@@H](CC(=O)N3CCC(c4ccccc4)CC3)C(=O)N(Cc3ccccc3)C1=CCC(C)(C)C2 | -3.58% (inactive) |

| Structure (SMILES) | activation |
| --- | --- |
| CCOC(=O)c1ccc(NC(=S)Nc2cc(C)cc(C)n2)cc1 | -1.38% (inactive) |
| Cc1ccc(Nc2nc(-c3ccc(O)cc3O)cs2)nc1 | 59.5% (active) |
| Cc1[nH]nc2c1C(c1ccc(Br)cc1)NC2=O (configuration not stated) | 1.31% (inactive) |
| Cc1cccc(-c2nc3ccc(C(=O)NCCN4CCN(C)CC4)cc3nc2-c2cccc(C)c2)c1 | 2.48% (inactive) |
| CN(Cc1ccc(C(F)(F)F)cc1)C(=O)[C@H]1O[C@@H](n2cnc3c(N)ncnc32)[C@H](O)[C@@H]1O | -3.24% (inactive) |
| CCCCCCCCN1C(=O)[C@@H](CC(=O)NCCCC)C[C@@]2(C(=O)OC)C1=C[C@H](C(C)(C)C)O[C@@H]2C | -3% (inactive) |
| O=C(Nc1nnc(-c2ccccc2F)s1)c1ccccc1F | 32.6% (active) |
| O=C(Cc1ccc(Cl)cc1)c1ccccc1 | 39.9% (active) |
| COc1ccc(C(=O)Nc2ccccc2C(=O)N/N=C/c2ccc(O)c(OC)c2)cc1 | -6.14% (inactive) |
| COc1ccc(O)c(/C=N/N=C/c2cccc([N+](=O)[O-])c2)c1 | 5.49% (inactive) |
| CCCCCCCCN1C(=O)[C@@H](CC(=O)N2CCN(C(=O)OCC)CC2)C[C@@]2(C(=O)OC)C1=C[C@H](C1CCCC1)O[C@@H]2C | -4.17% (inactive) |
| COc1ccc(OC)c(-c2csc(-c3cccs3)n2)c1 | 3.92% (inactive) |
| Cc1ccc(NC(=O)Nc2cccnc2)cc1 | 8.59% (inactive) |
| Cc1ccc(NC(=O)c2sccc2C)cc1[N+](=O)[O-] | 44.6% (active) |
| COc1ccc(OC)c(C(O)c2nc3ccccc3n2C)c1 (configuration not stated) | -0.171% (inactive) |
| O=[N+]([O-])c1ccc(Sc2n[nH]c(-c3ccco3)n2)nc1 | -0.107% (inactive) |
| CCOC(=O)c1cccc(NC(=O)CCOc2ccccc2)c1 | -0.119% (inactive) |
| O=C(NC1CCCCC1)C(c1cc2ccccc2o1)n1c(=O)c(-c2ccco2)nc2ccccc21 (configuration not stated) | 2.44% (inactive) |
| CCN1CCN(C(c2cccnc2)c2cc(Cl)c3cccnc3c2O)CC1 (configuration not stated) | 61.4% (active) |
| Cc1c(C(=O)Nc2ccccn2)oc2ccc(Br)cc12 | 34.7% (active) |
| CCCCc1c(-c2ccc(Cl)cc2)ncn1CCc1ccccc1OC | -10.4% (inactive) |
| OC[C@@H]1CN(Cc2ccc(-c3ccccc3)cc2)C[C@H](n2cnc3c(NC4CCCC4)ncnc32)O1 | -4.89% (inactive) |
| O=C1CC(c2ccccc2)=NN1c1ccc([N+](=O)[O-])cc1 | 5.66% (inactive) |
